Bioassay records deposited in PubChem by National Center for Advancing Translational Sciences (NCATS).
D2 PAM-1: human D2 receptor positive allosteric modulation; P14416; DiscoveRx D2 beta-arrestin cells, luminescence, 90 min; 100% = 57 uM dopamine signal; potentiation, % (concentration not given with the values); 360,000 compounds, 0.23% hits; in the data active = potentiation above about 50%; inconclusive = mostly about 30% to 49%
Target sequence (P14416 whole entry, looked up): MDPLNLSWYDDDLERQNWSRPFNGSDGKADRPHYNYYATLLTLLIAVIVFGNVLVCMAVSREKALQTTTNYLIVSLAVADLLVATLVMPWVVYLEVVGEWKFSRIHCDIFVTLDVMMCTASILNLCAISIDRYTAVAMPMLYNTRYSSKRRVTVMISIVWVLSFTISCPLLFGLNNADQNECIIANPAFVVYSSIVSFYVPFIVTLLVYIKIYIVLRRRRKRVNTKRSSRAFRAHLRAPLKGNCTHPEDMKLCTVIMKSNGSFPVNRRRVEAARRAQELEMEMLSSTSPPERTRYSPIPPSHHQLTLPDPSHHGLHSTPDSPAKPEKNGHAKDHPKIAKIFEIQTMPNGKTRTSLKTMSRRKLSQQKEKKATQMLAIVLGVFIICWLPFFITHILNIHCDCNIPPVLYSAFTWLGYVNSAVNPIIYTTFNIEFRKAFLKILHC
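PathHunter beta-arrestin assay in DiscoveRx D2 cells. Compounds were added with an EC20 of dopamine (50 nM final) for 90 min at 37 deg C. Luminescence was read 1 h after detection reagent, with 57 uM dopamine as the EC100 control.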
D2 ag-1: D2 dopamine receptor (human) agonism. activation, % at 2 µM. AID 485358. HEK293 T-REx D2 cells, calcium flux agonist mode. 340,000 compounds, 0.53% hits;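 active = activation over 3 SD above normal in the single-dose calcium agonist read, cut at about 30% in these data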; also: 0% is about no effect
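Tetracycline-induced HEK293 T-REx cells with force-coupled D2 receptor, plated overnight at 30 C, loaded with no-wash calcium dye. After a 10 s baseline, compound was pin-added and calcium flux read kinetically for 180 s; calcium rises flagged agonists.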
D2 antagonist: antagonizes the human D2 dopamine receptor; P14416; HEK293 TREx D2 cells, calcium flux, dopamine EC80; inhibition, % at 10 µM; 340,000 compounds, 2% hits; AID 485344; in the data active = inhibition above about 30%; inactive = below that, where a call was filed; also: 0% is about no effect
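Dopamine at EC80 is the agonist stimulus; test compounds precede it by 180 s. Calcium flux read kinetically in a force-coupled, inducible HEK293 T-REx D2 cell line.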
D2 ag-2: activates the human D2 dopamine receptor; P14416; DiscoveRx PathHunter D2 beta-arrestin, luminescence, 90 min; 100% = 57 uM dopamine signal; activation, % (no concentration beside the values); 360,000 compounds, 0.084% hits; AID 624465; in the data active = activation above about 40%; inconclusive = between about 15% and that limit
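DiscoveRx PathHunter D2 beta-arrestin cells (2,100/well) attached overnight, then compound-stimulated 90 min at 37 C in HBSS/10 mM HEPES/0.1% Tween-20 buffer; beta-galactosidase complementation read by luminescence after 1 h at ambient temperature. Dopamine 57 uM final (EC100) as control.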
D2 PAM-2: positively modulates the human D2 dopamine receptor allosterically | HEK293 T-REx D2, calcium flux, EC20 dopamine potentiation | potentiation, % at 10 µM | 340,000 compounds, 0.34% hits;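 active = potentiation over 3 SD above the plate norm, cut at about 30% in these data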; also: 0% is about no effect
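Using a no-wash calcium dye in inducible, force-coupled HEK293 Trex cells expressing D2, we tracked fluorescence each second for 180 s after compound, then for 180 s after EC20 dopamine to detect augmented signalling.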
D3 ag: confirmation of human D3 dopamine receptor agonists, beta-arrestin; shares compounds with D2 ag-1; 2,300 compounds, 4% hits; Potency, µM (highest dose often 76.9 µM), without a hit: at the highest dose activation, usual class: activators; DiscoveRx D3 beta-arrestin cells, luminescence, 90 min; AID 720506;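 also: potency is read from the fitted curve at half-maximal effect; 100% = dopamine control response; nearly all actives have a fitted effect of over 70% in size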
D2 ag-3: activates human D2 dopamine receptor in D3 counterscreen; Potency, µM (doses to about 76.9 µM), inactives show top-dose activation, most hits filed as activators; shares compounds with D2 ag-1; DiscoveRx PathHunter D2 beta-arrestin, luminescence, 90 min; response scale: percent relative to full dopamine signal; 2,300 compounds, 5.9% hits; also: potency is read from the fitted curve at half-maximal effect; % of control where 0% means no effect; nearly all actives have a fitted effect of over 70% in size
* hit, by the source's call; ? = inconclusive; nt = no result shown. This is a sample that favours compounds with a hit; in the whole collection about 2.4% have one here. Unless noted, calls follow the shape of the dose curve; as a rule, active = well fitted activation curve with a large enough effect; inconclusive = small, poorly fitted or top-dose-only effect; inactive = flat fitted curve, though single readings scatter.

SMILES	D2 PAM-1	D2 ag-1	D2 antagonist	D2 ag-2	D2 PAM-2	D3 ag	D2 ag-3
O=C1C(c2ccc(C(F)(F)F)cc2)=C(Nc2ccc(Cl)cc2)c2ccccc21	nt	nt	nt	nt	11.1	nt	nt
COC(=O)C(N)Cc1ccc(O)c(O)c1 (stereo not given)	25.9	41.3*	-3.7	8.4	-5.4	26.2%	21.5%
O=C(CCc1nc2cccnc2n1-c1ccccc1)Nc1ccc(Cl)c(Cl)c1	nt	0.4	nt	nt	6.9	nt	nt
Cc1ccc(O)c(NC(=S)NC(=O)Cc2ccc(Cl)cc2)c1	-6.0	nt	nt	2.2	nt	-7.1%	-1.9%
COc1cccc(N2CN(CCc3ccccc3)CNC2=S)c1	-2.7	37.5*	23.7	-2.8	-6.2	-6.0%	-0.4%
CN(C)CC(C)(C)CNC(=O)C1CCN(CCCc2ccccc2)CC1	-0.2	48.0*	31.3*	?	1.5	9.5%	17.5%
O=C(C1CC1)N1CCc2cc(Br)cc(S(=O)(=O)N3CCOCC3)c21	24.9	nt	nt	0.1	nt	nt	nt
N#Cc1c(NCCN)nc(NCc2ccccc2)c2c1CCN(Cc1ccccc1)C2	2.3	nt	nt	-1.1	nt	nt	nt
c1ccc(CCCN2CCN(c3ccccc3)CC2)cc1	-5.5	13.1	78.9*	12.1	-24.7	4.7%	13.5%
CCCCC(=O)Nc1ccc2c(c1)nc(CCN1CCN(c3ccccn3)CC1)n2C	-5.2	66.7*	51.0*	13.7	-23.8	?	?
O=C(COc1ccccc1[N+](=O)[O-])N(Cc1ccccc1)c1ccccn1	11.0	52.5*	21.2	?	-30.2	?	?
C#CCNC(=O)C1=C[C@@H](c2ccc(C#C)cc2)[C@H](CCCO)[C@@H](OCC)O1	9.9	0.4	31.9*	0.8	1.0	4.6%	-2.7%
Cc1cc(Nc2cccc(C(F)(F)F)c2)nc2ccc(NC(=O)c3cccc(Cl)c3)cc12	nt	0.7	nt	nt	2.5	nt	nt
COc1cc(C(=O)CCN2CCC(c3ccccc3)C2)cc(OC)c1OC (stereo not given)	-38.5	46.4*	24.3	-3.7	-26.1	-9.1%	-2.9%
OCC1(Cc2ccc(Cl)cc2)CCN(Cc2ccccc2F)CC1	-25.2	1.1	-4.5	-4.6	-16.9	nt	nt
COC(=O)C1CCN(Cc2nnc(-c3ccccc3)o2)CC1	-0.2	45.0*	65.6*	?	-15.8	3.98µM*	15.4%
O=C(c1ccc2c3c(cccc13)CC2)C1CCCN(C(=O)c2ccc[n+]([O-])c2)C1 (stereo not given)	-4.8	0.0	21.9	2.5	0.0	-7.0%	-3.1%
CC(=O)N1CCc2cc(Br)cc(S(=O)(=O)CCC(=O)N3CCN(c4ccccc4)CC3)c21	nt	3.2	nt	nt	23.1	nt	nt
O=C(N1CCN(c2ccccc2)CC1)C(F)(F)C(F)(F)F	0.4	23.2	2.2	-0.3	-14.9	-11.7%	7.2%
CCOc1cc(/C=C2\SC(=S)N(C(C(=O)O)c3ccccc3)C2=O)ccc1O (stereo not given)	-20.1	-0.1	-7.9	-11.4	12.2	nt	nt
Cc1cc(NC(=O)C(=O)NCCN2CCN(C(=O)c3cccs3)CC2)ccc1Br	-20.6	22.3	27.1	0.4	-9.7	28.4%	5.8%
CN(C)c1ccc(C(CNC(=O)c2ccccc2)N2CCc3ccccc32)cc1 (stereo not given)	nt	0.3	nt	nt	-2.1	nt	nt
COC(=O)c1ccc(NC(=O)CC2C(=O)N(c3cccc(C)c3)C(=O)N2Cc2ccco2)cc1 (stereo not given)	nt	-0.4	nt	nt	-5.8	nt	nt
Cc1cc(C)c(NC(=O)Cn2cnc3c(oc4ccccc43)c2=O)c(C)c1	-5.8	-0.1	15.6	4.9	-8.0	-1.4%	-1.4%
O=C(CCN1CCN(c2ccccc2)CC1)N/N=C/c1ccc(O)c(O)c1O	6.8	83.0*	78.1*	11.4	-23.8	?	31.6µM*
SMILES	D2 PAM-1	D2 ag-1	D2 antagonist	D2 ag-2	D2 PAM-2	D3 ag	D2 ag-3
COc1ccccc1N1CCN(C(CNS(=O)(=O)c2ccccc2)c2ccccc2)CC1 (stereo not given)	-32.5	7.3	19.8	-0.6	-15.1	-7.2%	-1.4%
COc1ccccc1NC(=O)NCCCN1CCN(c2cccc(Cl)c2)CC1	-15.4	49.3*	63.1*	-3.8	-24.4	3.0%	10.3%
COc1ccccc1CNCC(=O)Nc1cc(S(=O)(=O)N2CCCCCC2)ccc1Cl	-20.9	-0.1	85.5*	0.7	-5.2	23.2%	29.7%
CCN(CC)S(=O)(=O)c1ccc(OC)c(NC(=O)c2cc([N+](=O)[O-])ccc2N2CCOCC2)c1	-4.2	nt	nt	0.0	nt	nt	nt
CCOC(=O)C(NCCCCl)c1ccccc1 (stereo not given)	-5.0	34.7*	21.9	-1.0	-3.1	-6.2%	-4.3%
COc1cccc(CN2CCN(C3CCN(c4cccc(C)c4C)CC3)CC2CCO)c1 (stereo not given)	14.9	70.8*	73.0*	?	-9.3	?	?
COc1ccc(NC(=O)C(C)N2CCN(C)CC2)cc1 (stereo not given)	3.5	79.1*	-20.8	-1.6	-29.4	-2.5%	-2.0%
N#Cc1ccccc1OCC(=O)Nc1cc(S(=O)(=O)N2CCCCC2)ccc1N1CCOCC1	-17.6	nt	nt	-3.3	nt	nt	nt
CCc1ccc(S(=O)(=O)c2cn(Cc3ccccc3F)c3cc(OC)c(OC)cc3c2=O)cc1	nt	1.3	nt	nt	8.2	nt	nt
COc1ccc(OC)c(CNc2ccc([N+](=O)[O-])cc2C)c1	-1.3	57.0*	8.5	-1.3	-25.6	-11.7%	3.1%
CCc1ccc2occ(CC(=O)Nc3c(C(=O)c4ccc(C)cc4)oc4ccccc34)c2c1	nt	3.1	nt	nt	-9.7	nt	nt
OCCN1CCN(CCOc2cccc(Cl)c2)CC1	-28.6	33.0*	76.0*	3.1	-23.4	?	4.2%
CCc1ccc(NC(=O)CCS(=O)(=O)c2ccc3c(c2)oc(=O)n3C)cc1	nt	0.7	nt	nt	2.9	nt	nt
Cc1cc(C)n(CCc2nc3c4ccccc4nc(N4CCN(c5cccc(C)c5C)CC4)n3n2)n1	nt	nt	nt	nt	-3.3	nt	nt
COc1ccc(S(=O)(=O)Nc2ccc(N3CCOCC3)cc2)cc1[N+](=O)[O-]	3.7	-0.6	2.4	2.1	0.7	nt	nt
Cc1ccc(C(=O)COC(=O)c2cccc(NC(=O)c3ccc(Cl)cc3Cl)c2)cc1	nt	3.1	nt	nt	-6.3	nt	nt
Cc1c(OCC(=O)N[C@@H](Cc2ccccc2)C(=O)O)ccc2c3c(c(=O)oc12)CCC3	4.2	-1.2	10.1	2.8	4.0	nt	nt
CC(=O)c1ccc(NC(=O)Cn2cnc(S(=O)(=O)N3CCc4ccccc43)c2)cc1	10.2	54.2*	-1.6	-2.9	-29.0	-2.7%	-2.3%
